The values below come from PubChem BioAssay.

The source made the active and inactive calls.

In assay [1] the test system is Plasmodium falciparum Sir2 (PF13_0152, Sir2A). Kind of assay: Plasmodium falciparum Sir2A binding compounds – biochemical, small-molecule microarray, 635 nm fluorescence, primary screen (AID 1098).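 Note: score merges spot fluorescence intensity with its signal-to-noise ratio.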 Conditions: fluorescence 635 nm, higher = more signal.
Assay [2] is described as follows: probe aDKK1 binding to arrayed compounds – biochemical, biotinylated probe, 635/667 nm fluorescence, primary screen (AID 1099).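 Note: score merges 667nm spot fluorescence with signal to noise across triplicate slides.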 Conditions: small-molecule microarray, higher = more signal.
Assay [3] is described as follows: probe aCHRDL2 binding to arrayed compounds – biochemical, biotinylated probe, 635/667 nm fluorescence, primary screen (AID 1100). Conditions: small-molecule microarray, higher = more signal.
Assay [4] is described as follows: change in splice reporter luminescence, either direction, cell-based, HEK293, spliceosome inhibition project, primary screen (AID 1101).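 Note: HEK293 cells carrying a splicing-competent luciferase reporter gene; test concentration not given here.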 To be noted: HEK293 splicing luciferase reporter, 24 h, higher = more signal, called active from +8 up or from −8 down.
Assay [5] addresses Fibroblast growth factor 10 (Homo sapiens) (UniProt O15520). Kind of assay: compounds binding fibroblast growth factor 10 – biochemical, small-molecule microarray, 635 nm fluorescence, primary screen (AID 1102). Conditions: FGF10 binding, fluorescence 635 nm, higher = more signal.
Assay [6] has as its system glycogen synthase kinase-3 (GSK3A per assay name; protocol says GSK3B). Kind of assay: compounds binding glycogen synthase kinase-3 – biochemical, small-molecule microarray, 635 nm fluorescence, GSK3A, primary screen (AID 1103). Note: the record names both GSK3A and GSK3B. Conditions: fluorescence 635 nm, higher = more signal.
The target in assay [7] is Epidermal growth factor receptor (Homo sapiens) (UniProt P00533). Kind of assay: compounds binding epidermal growth factor receptor – biochemical, small-molecule microarray, 635 nm fluorescence, primary screen (AID 1104).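 Note: score merges 667 nm emission intensity with spot signal to noise over triplicate slides.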 To be noted: EGFR binding, higher = more signal.
Assay [8] concerns the target Follistatin-related protein 3 (Homo sapiens) (UniProt O95633). Kind of assay: compounds binding follistatin-related protein 3 – biochemical, small-molecule microarray, 635 nm fluorescence, primary screen (AID 1105).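 Note: score merges emission near 667 nm and signal to noise per printed spot across three slides.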 Conditions: FSTL3 binding, higher = more signal.
Assay [9] has as its target Dickkopf-related protein 1 (Homo sapiens) (UniProt O94907). Description: small molecules binding DKK1 protein – biochemical, small-molecule microarray, 635 nm fluorescence scan, primary screen (AID 1106).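 Note: score merges emission near 667 nm with signal to noise over three replicate slides.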 Conditions: higher = more signal.
For assay [10], the system named is Inhibin beta A chain (activin A). Kind of assay: small molecules binding activin A – biochemical, small-molecule microarray, 635 nm fluorescence scan, primary screen (AID 1107).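 Note: mouse activin A protein probed at 4.33 µg/mL on printed slides; score merges bound-protein fluorescence near 667 nm with spot signal-to-noise.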 Conditions: INHBA, higher = more signal.
Assay [11] relates to Human papillomavirus type 1a protein E7 (residues 44-93). Kind of assay: small molecules binding HPV E7 44-93 – biochemical, small-molecule microarray, residues 44-93, 635 nm fluorescence, primary screen (AID 1108).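 Note: E7 fragment applied at 1 µg/mL in TBST for 1 h at 4 C; score combines spot fluorescence with its signal to noise ratio.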 To be noted: fluorescence 635 nm, higher = more signal.
Assay [12] can be described thus: hepatitis C replication reporter changes, two-sided – Huh7 cells, luciferase reporter, HCV replication inhibitor project, primary screen (AID 1109).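 Note: huh7 hepatoma cells harbouring a luciferase neomycin HCV replicon reporter; luciferase luminescence as measure of HCV replicon replication; test concentration not given here.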 To be noted: Huh7 HCV replicon luciferase reporter, 48 h; higher = more signal.
In assay [13] the target is Left-right determination factor 2 (Homo sapiens) (UniProt O00292). Description: small molecules binding LEFTY2 protein – biochemical, small-molecule microarray, 635 nm fluorescence scan, primary screen (AID 1110). Conditions: higher = more signal.
The target in assay [14] is Calmodulin-1 (Homo sapiens) (UniProt P0DP23). Kind of assay: small molecules binding calmodulin-1 with EGTA – biochemical, small-molecule microarray, Cy5-labelled CALM1, profiling panel (AID 1111).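 Note: labelled calmodulin applied in Tris saline Tween buffer holding calcium plus EGTA and DTT.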 To be noted: Cy5-CALM1 binding fluorescence, higher = more signal.
The target is the same in assay [15]. Description: small molecules binding Ca-loaded calmodulin-1 – biochemical, small-molecule microarray, Cy5-labelled CALM1, plus calcium, artefact control for SMM control-protein annotation, profiling panel (AID 1112).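 Note: score merges spot fluorescence with signal to noise from triplicate slides.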 To be noted: Cy5-CALM1 binding fluorescence, higher = more signal.
A short description of assay [16]: probe aWnt5a binding to arrayed compounds – biochemical, biotinylated probe, 635/667 nm fluorescence, primary screen (AID 1113).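 Note: score merges 667 nm fluorescence intensity with signal-to-noise per printed feature.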 To be noted: small-molecule microarray, higher = more signal.
Assay [17] can be described thus: probe aShh binding to arrayed compounds – biochemical, biotinylated probe, 635/667 nm fluorescence, primary screen (AID 1114).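 Note: probe is biotin-labelled aShh protein from a stem cell growth factor screen; measures binding of labelled protein to compounds printed on the slide; score merges feature fluorescence at 667 nm with signal-to-noise.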 To be noted: small-molecule microarray, higher = more signal.
The nature of assay [18]: probe aNog binding to arrayed compounds – biochemical, biotinylated probe, 635/667 nm fluorescence, primary screen (AID 1115).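 Note: probe is biotinylated aNog protein used at 0.15 µg/mL for 1 h at 4 C; z-score combines 667 nm fluorescence of each spot with its signal to noise.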 To be noted: small-molecule microarray, higher = more signal.
Assay [19] deals with Torsin-1A-interacting protein 1 (Homo sapiens) (UniProt Q5JTV8). Kind of assay: compound microarray binding of lysate hLAP1 – cell lysate, small-molecule microarray, COS7 lysate, 635/667 nm fluorescence, primary screen (AID 1116). Conditions: 635 nm fluorescence, higher = more signal.
In assay [20] the target is Alpha-bungarotoxin (Bungarus multicinctus) (UniProt P60615). Kind of assay: compounds binding labelled alpha-BTX control protein – biochemical, small-molecule microarray, Alexa647 label, 635/667 nm fluorescence, artefact control for SMM control protein annotation, profiling panel (AID 1117). To be noted: alpha-BTX-A647 binding fluorescence, higher = more signal.
Sequence of Alpha-bungarotoxin (Bungarus multicinctus) (P60615 whole entry, looked up): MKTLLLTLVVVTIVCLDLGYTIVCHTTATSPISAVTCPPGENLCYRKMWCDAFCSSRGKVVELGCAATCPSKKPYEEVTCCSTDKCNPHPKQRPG

Sequence of Torsin-1A-interacting protein 1 (Homo sapiens) (Q5JTV8 whole entry, looked up): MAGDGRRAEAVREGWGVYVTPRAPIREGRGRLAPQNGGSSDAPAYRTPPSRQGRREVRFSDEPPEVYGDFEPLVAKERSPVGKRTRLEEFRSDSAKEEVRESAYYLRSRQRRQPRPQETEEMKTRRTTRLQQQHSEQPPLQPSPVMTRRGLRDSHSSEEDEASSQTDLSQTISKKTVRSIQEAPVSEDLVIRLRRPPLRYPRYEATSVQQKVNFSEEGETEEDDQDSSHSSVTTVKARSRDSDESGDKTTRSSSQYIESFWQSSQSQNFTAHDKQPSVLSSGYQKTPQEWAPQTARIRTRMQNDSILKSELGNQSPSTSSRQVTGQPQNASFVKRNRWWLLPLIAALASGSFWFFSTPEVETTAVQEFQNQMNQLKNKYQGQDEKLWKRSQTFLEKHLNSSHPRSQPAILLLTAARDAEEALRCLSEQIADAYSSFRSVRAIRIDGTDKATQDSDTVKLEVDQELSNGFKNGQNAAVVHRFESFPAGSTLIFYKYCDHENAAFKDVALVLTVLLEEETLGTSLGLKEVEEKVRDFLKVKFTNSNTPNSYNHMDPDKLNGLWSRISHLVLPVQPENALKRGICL
Sequence of Dickkopf-related protein 1 (Homo sapiens) (O94907 whole entry, looked up): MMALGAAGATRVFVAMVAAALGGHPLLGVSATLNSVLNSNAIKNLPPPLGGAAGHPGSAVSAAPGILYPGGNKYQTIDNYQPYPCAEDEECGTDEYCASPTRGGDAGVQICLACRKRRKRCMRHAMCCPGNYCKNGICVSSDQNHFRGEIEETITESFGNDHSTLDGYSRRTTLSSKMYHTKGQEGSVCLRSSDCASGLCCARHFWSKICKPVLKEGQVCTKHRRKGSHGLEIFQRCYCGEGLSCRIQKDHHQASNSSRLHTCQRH
Sequence of Follistatin-related protein 3 (Homo sapiens) (O95633 whole entry, looked up): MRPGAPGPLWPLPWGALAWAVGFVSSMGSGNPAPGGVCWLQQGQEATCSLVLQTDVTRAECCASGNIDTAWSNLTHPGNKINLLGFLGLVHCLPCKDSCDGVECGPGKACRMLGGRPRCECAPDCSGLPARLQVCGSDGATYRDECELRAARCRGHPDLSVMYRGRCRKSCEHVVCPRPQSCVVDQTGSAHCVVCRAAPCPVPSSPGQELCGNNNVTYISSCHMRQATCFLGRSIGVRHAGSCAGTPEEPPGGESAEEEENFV
Sequence of Left-right determination factor 2 (Homo sapiens) (O00292 whole entry, looked up): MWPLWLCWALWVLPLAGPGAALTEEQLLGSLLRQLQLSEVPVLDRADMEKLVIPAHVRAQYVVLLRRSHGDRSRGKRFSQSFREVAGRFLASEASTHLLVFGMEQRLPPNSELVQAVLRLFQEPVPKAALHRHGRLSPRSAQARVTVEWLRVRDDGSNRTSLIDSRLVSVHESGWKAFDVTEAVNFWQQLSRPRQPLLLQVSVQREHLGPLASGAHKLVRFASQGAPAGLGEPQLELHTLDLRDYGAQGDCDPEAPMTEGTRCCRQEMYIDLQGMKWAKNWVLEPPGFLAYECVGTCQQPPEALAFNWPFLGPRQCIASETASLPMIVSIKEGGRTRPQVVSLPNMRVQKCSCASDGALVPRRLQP
Sequence of Epidermal growth factor receptor (Homo sapiens) (P00533 whole entry, looked up): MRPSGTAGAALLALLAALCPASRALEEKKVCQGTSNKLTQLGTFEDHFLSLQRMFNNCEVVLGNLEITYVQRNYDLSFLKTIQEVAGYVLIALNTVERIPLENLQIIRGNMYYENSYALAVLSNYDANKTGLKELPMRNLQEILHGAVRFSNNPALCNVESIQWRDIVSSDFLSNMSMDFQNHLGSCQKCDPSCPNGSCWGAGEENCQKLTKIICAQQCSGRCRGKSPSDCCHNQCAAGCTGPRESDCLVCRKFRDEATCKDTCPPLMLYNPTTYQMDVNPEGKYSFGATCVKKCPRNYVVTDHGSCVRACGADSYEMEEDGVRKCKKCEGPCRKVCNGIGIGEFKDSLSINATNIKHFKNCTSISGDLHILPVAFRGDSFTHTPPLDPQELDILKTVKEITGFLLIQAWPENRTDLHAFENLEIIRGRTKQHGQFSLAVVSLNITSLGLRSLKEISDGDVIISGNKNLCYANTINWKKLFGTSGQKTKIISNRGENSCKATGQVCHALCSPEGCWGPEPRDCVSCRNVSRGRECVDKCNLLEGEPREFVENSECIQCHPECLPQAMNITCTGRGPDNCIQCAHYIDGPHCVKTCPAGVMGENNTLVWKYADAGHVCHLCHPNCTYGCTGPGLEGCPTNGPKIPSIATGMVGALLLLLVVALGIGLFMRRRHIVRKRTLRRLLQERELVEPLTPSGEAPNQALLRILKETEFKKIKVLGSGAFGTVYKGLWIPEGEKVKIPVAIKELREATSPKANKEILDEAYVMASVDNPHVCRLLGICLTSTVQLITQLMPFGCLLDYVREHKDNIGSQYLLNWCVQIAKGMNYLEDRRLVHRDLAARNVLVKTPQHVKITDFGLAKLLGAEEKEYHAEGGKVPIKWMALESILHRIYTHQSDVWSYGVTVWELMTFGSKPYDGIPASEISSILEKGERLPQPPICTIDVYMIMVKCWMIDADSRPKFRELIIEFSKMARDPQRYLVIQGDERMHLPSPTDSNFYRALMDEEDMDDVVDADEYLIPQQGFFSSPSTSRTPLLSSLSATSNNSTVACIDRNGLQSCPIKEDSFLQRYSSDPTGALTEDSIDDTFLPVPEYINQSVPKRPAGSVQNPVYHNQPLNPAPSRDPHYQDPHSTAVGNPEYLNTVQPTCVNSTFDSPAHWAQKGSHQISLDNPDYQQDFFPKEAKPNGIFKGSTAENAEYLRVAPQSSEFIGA
Sequence of Fibroblast growth factor 10 (Homo sapiens) (O15520 whole entry, looked up): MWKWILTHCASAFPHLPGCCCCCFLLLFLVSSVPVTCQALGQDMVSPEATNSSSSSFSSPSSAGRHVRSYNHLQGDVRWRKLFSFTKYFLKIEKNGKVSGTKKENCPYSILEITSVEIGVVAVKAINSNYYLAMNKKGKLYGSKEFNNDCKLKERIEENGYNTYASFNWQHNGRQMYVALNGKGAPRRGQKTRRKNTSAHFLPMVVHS

As for `NC(=O)[C@@H]1[C@H]2C(=O)O[C@H](c3ccccc3)[C@H](c3ccccc3)N2[C@H](c2ccc(O)cc2)[C@@]12C(=O)Nc1ccccc12`, the composite z-score in [1] is 0.0555; in assay [2], -0.109; in [3], 0.798; in assay [5], -0.433; in assay [6], -1.04; in [7], -0.49. Besides, the composite z-score was -1.06 in [8]; -1.91 in [9]; -0.638 in [10]; 0.812 in assay [11]; -2.27 in [13]; -0.395 in assay [14]. Also, the composite z-score was -0.127 in assay [15]; -0.127 in assay [16]; -0.0553 in assay [17]; 0.264 in [18]; -1.02 in [19]; -0.674 in assay [20]. The results for the z-score in assay [4] and in [12] were -0.936 (inactive) and -1.1, respectively.
`Cc1ccc([C@@H]2C[C@@H](Sc3ccccc3)[C@H](C(=O)O)CN2S(=O)(=O)c2ccc(C)cc2)cc1`: the composite z-score in assay [1] was 1.31; in assay [2], 0.055; in [3] it was 0.874; in [5], 1.37; in assay [6] it was 1.34; in assay [7], 0.271. Moreover, the composite z-score was 0.968 in assay [8]; -0.0594 in assay [9]; 0.289 in assay [10]; 1.47 in assay [11]; 0.0973 in [13]; 1.66 in [14]. For the same molecule, the composite z-score in assay [15] stood at 0.481; in [16], 0.0219; in assay [17], 0.408; in assay [18], 1.55; in assay [19], 1.17; in assay [20] it was 1.69. Moreover, the z-score in assay [4] was -0.521 (inactive); in [12], -0.733.
Take `COc1ccccc1CN1C(=O)c2ccccc2[C@@H](C(=O)NC2CC2)[C@@H]1c1ccc(CO)cc1`: the composite z-score in assay [1] turned out to be 0.743; in assay [2], 0.667; in [3], 0.556; in [5], 1.27; in [6], 1.28; in [7], 0.521. In addition, the composite z-score was determined as 1.44 in assay [8]; 1.23 in assay [9]; 0.633 in [10]; 0.0772 in assay [11]; 0.57 in assay [13]; 0.522 in assay [14]. In addition, the composite z-score in assay [15] was -0.779; in [16] it was -0.0512; in [17], 0.257; in assay [18], -0.519; in [19], 0.0469; in assay [20], 1.3. For the same molecule, the z-score in [4] was 0.0463 (inactive); in assay [12], -1.3.
With `O=C1N(Cc2ccccc2)c2ccccc2[C@@H]2OC(c3ccc(OCCCO)cc3)=N[C@]12CCS(=O)(=O)c1ccccc1`, the composite z-score in assay [1] was 0.833; in assay [2], 0.562; in assay [3] it was 0.78; in assay [5], 0.17; in assay [6] it was 0.251; in [7] it was -0.24. Besides, the composite z-score in assay [8] was 0.0891; in assay [9], 0.0435; in assay [10], 1.07; in [11], 1.38; in assay [13], 0.274; in assay [14], 1.61. Further, the composite z-score was 0.246 in [15]; 0.0279 in assay [16]; -0.0575 in assay [17]; -0.807 in assay [18]; 0.655 in [19]; 1.48 in [20]. The z-score is 1.2 (inactive) in assay [4] and -1.38 in [12].
As to `COC(=O)C[C@H]1O[C@]2(C(=O)N(C)c3ccccc32)[C@@H](C)[C@@H]1[Si](C)(C)F`, the composite z-score in assay [1] was -0.0042; in assay [2] it was -0.113; in assay [3] it was -0.583; in [5], 0.96; in assay [6], 0.557; in assay [7], 0.616. For the same molecule, the composite z-score in assay [8] is 0.774; in assay [9], 0.695; in assay [10], 0.369; in [11], 0.882; in assay [13], 0.392; in assay [14], 0.0461. Also, the composite z-score in assay [15] was -0.389; in assay [16] it was -0.0472; in assay [17], 0.23; in assay [18], -0.357; in [19], 0.239; in assay [20], -0.0089. Besides, the z-score was -1.8 (inactive) in assay [4] and 0.0456 in assay [12].
For `C[C@@]1([C@@H](NC(=O)c2ccc(-c3ccccc3)cc2)c2ccc(Cl)cc2)C[C@H]1C1CCCCC1`, the composite z-score in [1] turned out to be 0.78; in assay [2], 1.13; in assay [3], 1.07; in [5], 0.575; in assay [6], 0.787; in assay [7], 0.0292. In addition, the composite z-score in assay [8] was 0.313; in assay [9], -0.131; in assay [10] it was 0.387; in assay [11], 1.34; in assay [13], 0.279; in [14] it was 1.42. In addition, the composite z-score in [15] was determined as 1.2; in [16], 0.0879; in assay [17], 0.603; in assay [18], 1.03; in [19], 0.667; in assay [20] it was 1.17. Moreover, the z-score in [4] was -1.82 (inactive); in [12], -1.18.
